In PubChem BioAssay AID720648 (The Scripps Research Institute Molecular Screening Center, 2013):
About 3,100 (0.84%) of roughly 370,000 compounds were called active.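 The calls were made as follows: active = inhibition above the mean of compounds lying between control limits plus 3 SD, set per campaign (cut at about 8.5% in these data); inactive = the rest.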 For the sample, actives were picked, then their nearest neighbours and some compounds at random.

These compounds were tested against Disintegrin and metalloproteinase domain-containing protein 17 (Homo sapiens) (UniProt P78536) (assay: inhibition of ADAM17 peptide cleavage – biochemical, QFRET, primary screen (AID 720648;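 also: 0% = DMSO-only wells as the low control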)). Conditions: recombinant ADAM17, EDANS/DABCYL FRET peptide cleavage; at 6.95 µM; hits give high values.
Sequence of Disintegrin and metalloproteinase domain-containing protein 17 (Homo sapiens) (P78536 215-824 limits assumed): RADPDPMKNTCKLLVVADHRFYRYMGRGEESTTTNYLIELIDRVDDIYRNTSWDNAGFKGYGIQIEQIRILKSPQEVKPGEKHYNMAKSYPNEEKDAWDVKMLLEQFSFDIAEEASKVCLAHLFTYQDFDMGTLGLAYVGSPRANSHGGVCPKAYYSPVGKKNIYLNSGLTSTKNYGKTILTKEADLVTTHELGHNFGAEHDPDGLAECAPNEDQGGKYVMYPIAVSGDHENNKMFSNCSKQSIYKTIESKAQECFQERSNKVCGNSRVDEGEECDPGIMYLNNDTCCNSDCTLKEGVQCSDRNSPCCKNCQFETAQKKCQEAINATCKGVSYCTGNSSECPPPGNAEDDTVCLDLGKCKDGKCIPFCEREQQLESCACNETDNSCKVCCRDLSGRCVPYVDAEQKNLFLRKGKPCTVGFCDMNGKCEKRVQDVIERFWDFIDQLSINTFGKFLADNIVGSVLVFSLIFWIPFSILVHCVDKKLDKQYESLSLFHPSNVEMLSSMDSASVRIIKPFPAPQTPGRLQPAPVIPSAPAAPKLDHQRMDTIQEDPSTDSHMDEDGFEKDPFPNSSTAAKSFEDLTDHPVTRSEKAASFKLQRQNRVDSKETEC
For `C=CCC[C@H](Cc1ccc(F)cc1)C(=O)OC[C@H](C)NC(=O)[C@H](CC=C)CC(=O)N(CCO)Cc1ccccc1`, the inhibition was 0.15% (inactive).
In the case of `CCCCn1nnnc1C(c1cccc(OC)c1OC)N1CCN(C/C=C/c2ccccc2)CC1` (stereo not given), the inhibition is reported as 3.3% (inactive).
With `O=C(Nc1cccc(Cl)c1)OC1CC2CC1[C@H]1CCCCN1[C@H]2Cc1ccccc1` (stereo not given in full) the inhibition was -2.76% (inactive).
With `O=S1(=O)c2c(cccc2N2CC[C@H](O)C2)O[C@@H]2CCN1C2` the inhibition was -10.8% (inactive).
In the case of `CC(c1ccc(N)cc1)c1cn(C)c2ccccc12` (stereo not given), the inhibition is reported as 1.58% (inactive).
For `COc1cccc(C2CC(c3cccs3)=NN2C(=O)CSC2=NCCS2)c1OC` (stereo not given), the inhibition was -4.82% (inactive).
`O=C(NCCCn1ccnc1)Nc1ccc(Cl)cc1Cl` was tested, and the inhibition was -2.99% (inactive).
In the case of `CCN(CC)C(=O)CC[C@H]1CC[C@]2(CCCN(Cc3ccc(Cl)cc3)C2)O1`, the inhibition is reported as 1.61% (inactive).
`O=C(NC1CCCC1)C1CSCCS(=O)(=O)N1Cc1ccccc1` (stereo not given) was tested, and the inhibition was -0.05% (inactive).
With `CC(=O)Nc1ccc(S(=O)(=O)N2CCN(CCCOc3cc(C)ccc3C)CC2)cc1` the inhibition was 9.18% (active).
`Cc1ccc(-n2c(SCC(=O)Nc3ccc(S(=O)(=O)Nc4nccs4)cc3)nnc2-c2cccnc2)cc1` was tested, and the inhibition was 5.12% (inactive).
In the case of `COc1ccc(Cn2ccc3ccc(-c4ccc5ccn(Cc6ccccc6C)c5c4)cc32)cc1`, the inhibition is reported as -14.6% (inactive).
With `COc1ccc(C(=O)Nc2ccc(C3(C#N)CCCC3)cc2)cc1OC` the inhibition was 8.73% (active).
In the case of `COc1ccnc(C(=O)N2CCC(Oc3cccnc3)CC2)c1`, the inhibition is reported as 1.66% (inactive).
With `Cc1ccc(Cn2cc(CN3[C@@H](CC(C)C)COc4ccc(Cl)cc4S3(=O)=O)nn2)cc1` the inhibition was -0.49% (inactive).
With `O=c1c(-c2ccc(Cl)cc2)[n+]([O-])c2ccccc2n1OCc1nc2ccccc2[nH]1` the inhibition was -12.2% (inactive).
With `COc1ccc(C2C(C#N)=C(N)Oc3n[nH]c(C)c32)cc1CN1CCN(c2ccc(F)cc2)CC1` (stereo not given) the inhibition was 0.41% (inactive).
`CC1C(=O)N(Cc2cn(Cc3ccco3)nn2)CCS(=O)(=O)N1Cc1ccc(-c2cccc(CO)c2)cc1` (stereo not given) was tested, and the inhibition was 0.84% (inactive).
In the case of `Cc1cc(NC(=O)c2ccccc2C)no1`, the inhibition is reported as -1.75% (inactive).
With `CC1C(=O)N(Cc2cn(CC3CCCCC3)nn2)CCS(=O)(=O)N1Cc1ccc(-c2cccc(N(C)C)c2)cc1` (stereo not given) the inhibition was -2.56% (inactive).
`Cc1ccc(S(=O)(=O)NCCSc2ccccc2)cc1[N+](=O)[O-]` was tested, and the inhibition was 10.7% (active).
In the case of `COc1ccc(Cl)cc1NC(=O)c1cccc(N2C(=O)C3CC=CCC3C2=O)c1` (stereo not given), the inhibition is reported as -4.89% (inactive).
With `Cc1ccc(S(=O)(=O)N2CCN(C(=O)COC(=O)c3c(C)cc(C)cc3C)CC2)c(C)c1` the inhibition was 19.5% (active).
`C=CCOc1ccc(/C=N/n2cncn2)cc1OC` was tested, and the inhibition was -11.9% (inactive).
For `CCn1c(=O)n2n(c1=O)[C@@]1(C=C3CCCC[C@H]32)N=C(NC(=O)c2ccccc2)N(Cc2ccccc2)[C@H]1Cc1ccccc1`, the inhibition was 5.91% (inactive).
`O=C(CSc1nnc(Nc2ccccc2F)s1)NC1CCCC1` was tested, and the inhibition was -2.83% (inactive).
`O=C(CSc1nc2ccccc2n1Cc1ccccc1)NNC(=S)Nc1ccccc1` was tested, and the inhibition was 5.43% (inactive).
In the case of `CCOc1ccccc1C1CC(c2cccc(NS(C)(=O)=O)c2)=NN1C(=O)c1ccccc1` (stereo not given), the inhibition is reported as 12.6% (active).
`Cc1ccc(C2CC(c3cccc(NS(C)(=O)=O)c3)=NN2S(C)(=O)=O)cc1` (stereo not given) was tested, and the inhibition was -2.2% (inactive).
For `Clc1ccc(-n2c(SC/C=C/c3ccccc3)nnc2-c2ccco2)cc1`, the inhibition was 8.36% (inactive).
In the case of `COc1cccc(CSc2nnc(-c3cccnc3)n2Cc2ccccc2)c1`, the inhibition is reported as -1.8% (inactive).
With `COC(CNC(=O)[C@H](Cc1ccccc1)NC1(C(=O)NC2CCCCC2)CCCCC1)OC` the inhibition was -1.27% (inactive).
For `Cc1ccc([C@H]2C[C@H](O)[C@@H](n3cc(COC(=O)c4ccccc4)nn3)CN2C(=O)C2CCCCC2)cc1`, the inhibition was -1.37% (inactive).
With `CC(C)(C)N1C(=O)[C@H]2[C@@H](c3ccc(Br)cc3)N3C(=O)N(c4cccc(Cl)c4)C(=O)[C@@]3(C)[C@H]2C1=O` the inhibition was 10% (active).
`Cc1ccc(Cn2nnc3c(=O)[nH]c(C4CCN(S(=O)(=O)/C=C/c5ccccc5)CC4)nc32)cc1` was tested, and the inhibition was 8.9% (active).
With `CCCCCC(=O)N1C[C@H](O)[C@@H](n2cc(COC(=O)c3ccccc3)nn2)C[C@@H]1c1ccc(C)cc1` the inhibition was 8.64% (active).
`CCCCOCCCNC(=O)C[C@H]1C[C@@]2(C(=O)OC)C(=C[C@H](C(C)(C)C)O[C@@H]2C)N(CCc2ccc(OC)c(OC)c2)C1=O` was tested, and the inhibition was 4.52% (inactive).
`CCOC(=O)N1CCN(C(=O)C[C@@H]2C(=O)N(CCc3ccc(Cl)cc3)C3=CCCC[C@]32C(=O)OCC)CC1` was tested, and the inhibition was -1.27% (inactive).
In the case of `Cc1cc(C)c(C#N)c(SCc2[nH]nc3c2C(c2ccccc2)C(C#N)=C(N)O3)n1` (stereo not given), the inhibition is reported as 12.4% (active).
For `Cc1ccccc1NC(=O)C1CCN(c2ncccn2)CC1`, the inhibition was -12.7% (inactive).
For `CCOC(=O)c1c(S(=O)(=O)Nc2cccc(Cl)c2)c(C)n(C)c1C`, the inhibition was -9.22% (inactive).
For `C=CCN1[C@@H](Cc2ccccc2)COc2cccc(N3CCSCC3)c2S1(=O)=O`, the inhibition was -1.76% (inactive).
With `COC(=O)C1CN(Cc2cn(Cc3ccc(F)cc3)nn2)CCS(=O)(=O)N1Cc1ccc(Cl)cc1` (stereo not given) the inhibition was 1.41% (inactive).
In the case of `Cc1cccc([C@@H]2[C@@H]3C(=O)N(Cc4ccccc4)C(=O)[C@@H]3[C@]3(Cc4ccc(Cl)cc4)C(=O)N(c4cccc(Cl)c4)C(=O)N23)c1`, the inhibition is reported as 1.28% (inactive).
For `O=C(CSc1nc(Nc2ccccc2)nc(N2CCOCC2)n1)Nc1cc(Cl)ccc1O`, the inhibition was 10.2% (active).
For `CCOC(=O)C(=O)N(Cc1ccccc1)c1ccccc1C(=O)Nc1cc(OC)ccc1OC`, the inhibition was 4.35% (inactive).
For `COc1ccc(C(CCN(Cc2ccc(OC)c(OC)c2)C(=O)CCl)c2ccccc2)cc1` (stereo not given), the inhibition was 12.5% (active).
In the case of `C=CC[C@H](CC(=O)N(CCO)Cc1ccccc1)C(=O)N[C@@H](COC(=O)[C@@H](CC=C)Cc1ccc(F)cc1)Cc1ccccc1`, the inhibition is reported as 13.2% (active).
In the case of `CC(=O)OCCN1CCCC12CCC(c1ccccc1)CC2` (stereo not given), the inhibition is reported as -1.85% (inactive).
For `CC[C@@H](CCC(=O)N(c1ccccc1)c1ccccc1)C1CC1`, the inhibition was -3.63% (inactive).
For `CC1(C(=O)NCc2ccc3c(c2)OCO3)CCN1C(=O)Cc1cccc2ccccc12` (stereo not given), the inhibition was -3.18% (inactive).
For `CC(=O)Nc1nc2ncccn2c1-c1ccc(C(F)(F)F)cc1`, the inhibition was -266% (inactive).
With `CCOC(=O)[C@]12CCCCC/C=C\1N(Cc1ccc(OC)cc1)C(=O)[C@H]2CC(=O)NCCCN1CCCC1=O` the inhibition was 5.47% (inactive).
In the case of `O=C(Nc1ccc(F)cc1)N1CCCC(c2nc3c(nnn3Cc3ccccc3Cl)c(=O)[nH]2)C1` (stereo not given), the inhibition is reported as -4.29% (inactive).
With `COc1ccc2c(c1)CN1CN(CCc3ccccc3)S(=O)(=O)CC21` (stereo not given) the inhibition was -6.46% (inactive).
`CCOC(=O)C1CCN(C(=O)C(C)(C)NC(=O)Nc2ccccc2Cl)CC1` was tested, and the inhibition was -3.66% (inactive).
`CC1=CC(C)(C)NC(=S)N1c1ccccc1` was tested, and the inhibition was -5.69% (inactive).
With `Cc1cc(C)n2ncc(C(=O)Nc3ccc4c(c3)OCCO4)c2n1` the inhibition was -3.48% (inactive).
With `CCOC(=O)c1c(Cc2ccc(Cl)cc2)c[nH]c1C` the inhibition was 11.1% (active).
With `O=C(CSc1nc2c(c(=O)[nH]1)CCCC2)N1CCCCC1` the inhibition was -1.39% (inactive).
For `CCn1c(SCC(=O)c2ccc(Cl)s2)nnc1-c1cccs1`, the inhibition was -2.07% (inactive).
For `C[C@H]1CN(c2ccc(Br)cc2)C(=O)[C@@H]1CC(=O)Nc1ccc(Br)cc1`, the inhibition was -0.38% (inactive).
With `CC(C)CNc1cccc2c1S(=O)(=O)N(Cc1cn(Cc3ccc(Cl)cc3)nn1)Cc1ccccc1O2` the inhibition was -4.11% (inactive).
With `O=C(CSc1nnc(SCc2ccc(Cl)cc2)s1)N/N=C/c1ccccc1Cl` the inhibition was 0.99% (inactive).
In the case of `CS(=O)(=O)Nc1cccc(C2=NN(S(=O)(=O)c3ccccc3)C(c3cccs3)C2)c1` (stereo not given), the inhibition is reported as 8.71% (active).
`Cc1c[nH]c2cccc(-c3ccc(Cl)cc3)c12` was tested, and the inhibition was -9.67% (inactive).
In the case of `Cc1nc2ccc(C(=O)N3CCN(C(=O)C(C)(C)C)CC3)cc2n1C1CCCC1`, the inhibition is reported as 3.54% (inactive).
With `COc1ccc(C(c2nnnn2C2CCCC2)N2CCN(C/C=C/c3ccccc3)CC2)cc1` (stereo not given) the inhibition was -1.95% (inactive).
In the case of `CC1(Cc2cccc(C#N)c2)C(=O)Nc2ccc(-c3cccc(C(F)(F)F)c3)cc21` (stereo not given), the inhibition is reported as 11.2% (active).
`COc1ccc(C(=O)OCC(=O)NC(=O)CCSc2ccccc2)cc1` was tested, and the inhibition was 0.55% (inactive).
With `COc1ccc(Cn2cc(CN3[C@@H](CC(C)C)COc4cc(Br)ccc4S3(=O)=O)nn2)cc1` the inhibition was 1.7% (inactive).
In the case of `O=C(CSCc1ccc([N+](=O)[O-])cc1)Nc1cccc(C(=O)Nc2ccccc2C(=O)O)c1`, the inhibition is reported as 0.74% (inactive).
`CC(C)N1CCCCC(NC(=O)c2ccc3ccccc3c2)C1=O` (stereo not given) was tested, and the inhibition was -4.85% (inactive).
In the case of `O=C(Nn1c(SCc2ccc([N+](=O)[O-])cc2)nc2ccccc2c1=O)c1ccc(F)cc1`, the inhibition is reported as 8.99% (active).
With `O=C1[C@H]2[C@@H](c3ccc(Cl)cc3)N3C(=O)N(c4cccc(F)c4)C(=O)[C@@]3(Cc3ccccc3)[C@H]2C(=O)N1C1CCCCC1` the inhibition was -3.52% (inactive).
In the case of `O=C(CN1CCN(c2ncc(C(F)(F)F)cc2Cl)CC1)Nc1ccc2c(c1)OCO2`, the inhibition is reported as -4.94% (inactive).
With `COc1ccc(CSc2nnc(SCC(=O)Nc3ccccc3C(F)(F)F)s2)cc1` the inhibition was 1.07% (inactive).
`Cc1ccccc1CS(=O)(=O)Cc1ccc(C(=O)Nc2ccc(Cl)cc2)o1` was tested, and the inhibition was -7.43% (inactive).
`O=C(NCc1ccco1)C1CCCN(S(=O)(=O)c2ccc(Cl)s2)C1` (stereo not given) was tested, and the inhibition was -1.38% (inactive).
In the case of `C=C(C)COc1ccc(-c2n[nH]c(C)c2-c2ccccc2)c(O)c1`, the inhibition is reported as 10.9% (active).
